This passage reports growth results from PubChem BioAssay (NCI).

Compounds without any hit were thinned out: in the full panel of roughly 83,000, 20% have a hit.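 Cell lines were cultured in 96-well plates, exposed to a single compound concentration, and assessed for percent growth 48 hours later.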 Unmarked numbers belong to inactive results. Active and inactive are the calls of the source. How the source made its calls: active means growth percent below 10; inactive means the rest.

Test systems include DU-145 prostate; K-562 leukemia; MALME-3M melanoma; MDA-MB-231 breast; RXF 393 renal; SF-268 CNS; SF-295 CNS; SF-539 CNS; UACC-257 melanoma; M14 melanoma.
Common to all, as to test: NCI-60 one-dose screen, 48 h (100 = growth as untreated, 0 = no growth, -100 = all killed)
Settings in all cases: 10 µM unless noted

`O=C(NN1C(=O)/C(=C/C=C/c2ccc([N+](=O)[O-])o2)SC1=S)c1ccc(O)cc1`: the growth is -100% (active) with DU-145 prostate; 0.602% (active) with K-562 leukemia; -97.9% (active) in the assay on MALME-3M melanoma; -95.9% (active) in the assay with MDA-MB-231 breast; -86.2% (active) in the assay with RXF 393 renal; -74.3% (active) with SF-268 CNS. The growth in the assay with SF-295 CNS was -85.6% (active); in the assay with SF-539 CNS, -100% (active); in the assay on UACC-257 melanoma it was -90.4% (active); in the assay with M14 melanoma, -81.9% (active).

For `COc1ccc(NC(=O)N/N=C/c2c[nH]c3ccccc23)cc1`, the growth is 27.6% in the assay with DU-145 prostate; 17.8% in the assay with K-562 leukemia; 61.9% in the assay with MALME-3M melanoma; 44.7% in the assay on MDA-MB-231 breast; 20.2% with RXF 393 renal; 55.7% in the assay with SF-268 CNS. In addition, the growth was 16.4% in the assay with SF-295 CNS, -13.6% (active) with SF-539 CNS, 72.9% with UACC-257 melanoma and 29.7% in the assay with M14 melanoma.

Consider `Oc1ccc(Cl)c(Nc2nc(SCCN3CCOCC3)nc3c2cnn3CC(Cl)c2ccc(Br)cc2)c1` (stereo not given), for which the growth was 35% in the assay with DU-145 prostate; -22.9% (active) with K-562 leukemia; 12.2% with MALME-3M melanoma; -3.97% (active) in the assay with MDA-MB-231 breast; -14.2% (active) with RXF 393 renal; 40.8% in the assay with SF-268 CNS. Moreover, the growth with SF-295 CNS was 13%; with SF-539 CNS, 29.2%; in the assay on UACC-257 melanoma it was 28.2%; with M14 melanoma, 25%.

On to `O=C1CCC(N2C(=O)c3cccc(NCCOCCOCCOCCC(=O)NCCCC(=O)NC(c4ccc5c(c4)OCO5)c4cc(Cl)c5cccnc5c4O)c3C2=O)C(=O)C1` (stereo not given), for which the growth is 60% in the assay with DU-145 prostate; 22.8% with K-562 leukemia; 29.3% in the assay with MALME-3M melanoma; 25.3% in the assay with MDA-MB-231 breast; 43.6% in the assay on RXF 393 renal; 24.4% in the assay with SF-268 CNS. The growth with SF-295 CNS is 61.6%; in the assay on SF-539 CNS, 10.3%; with UACC-257 melanoma it was 29.7%; in the assay with M14 melanoma it was 54.8%.

As for `CN(C)CCCNC(=S)Nc1ccc(/C=C/c2ccc(Cl)cc2)cc1`, the growth with DU-145 prostate was -61.8% (active); in the assay with K-562 leukemia, 4.54% (active); in the assay on MALME-3M melanoma, -95% (active); in the assay with MDA-MB-231 breast, -100% (active); in the assay on RXF 393 renal, -25.8% (active); with SF-268 CNS, 0.261% (active). Besides, the growth with SF-295 CNS is -51.7% (active); in the assay on SF-539 CNS, -68.6% (active); with UACC-257 melanoma, -79.9% (active); in the assay on M14 melanoma it was -63.5% (active).

Turning to `O=C(NNC(=S)NC(=O)c1ccccc1)c1ccc(OCc2nc3ccc(Cl)cc3[nH]2)cc1`, the growth in the assay on DU-145 prostate was 26.3%; with K-562 leukemia, 4.64% (active); in the assay on MALME-3M melanoma, -75.4% (active); in the assay on MDA-MB-231 breast, -71.2% (active); in the assay on RXF 393 renal it was -56.7% (active); with SF-268 CNS it was -2.2% (active). Further, the growth in the assay on SF-295 CNS was -80.9% (active); with SF-539 CNS, -91.2% (active); with UACC-257 melanoma, -24.8% (active); in the assay with M14 melanoma it was -54.5% (active).

As for `N#C/C(=C/c1ccc([N+](=O)[O-])cc1)c1nnc(NC(=O)c2ccc(-n3c(=O)[nH]c4ccccc4c3=O)cc2)s1`, the growth is 83.1% with DU-145 prostate; 103% in the assay on K-562 leukemia; 91.6% in the assay with MALME-3M melanoma; 89.5% in the assay on MDA-MB-231 breast; 87.9% in the assay with RXF 393 renal; 110% in the assay on SF-268 CNS. The growth in the assay with SF-295 CNS was 100%; in the assay on SF-539 CNS, 93.6%; with UACC-257 melanoma, 105%; in the assay with M14 melanoma, 120%.

Consider `O=CNc1cccc(-n2cnc3cc(-c4ccc(O)cc4)ccc32)c1`, for which the growth with DU-145 prostate was 43.7%; with K-562 leukemia, 12.2%; in the assay with MALME-3M melanoma, 42.8%; with MDA-MB-231 breast, 55.3%; in the assay on RXF 393 renal, 11%; with SF-268 CNS it was 40.7%. The growth with SF-295 CNS is 25.5%; in the assay on SF-539 CNS, -6.56% (active); in the assay on UACC-257 melanoma, 84.7%; in the assay on M14 melanoma, 57.2%.

Regarding `Cc1ccc(Nc2nnc(-c3c[nH]c4ccccc34)o2)c(C)c1`, the growth was 16.5% in the assay with DU-145 prostate; 6.22% (active) in the assay with K-562 leukemia; 39.1% in the assay on MALME-3M melanoma; -1.28% (active) with MDA-MB-231 breast; -11.9% (active) in the assay on RXF 393 renal; 32.5% in the assay on SF-268 CNS. Also, the growth in the assay on SF-295 CNS is 9.91% (active); in the assay with SF-539 CNS, -32.4% (active); in the assay with UACC-257 melanoma, 60.9%; with M14 melanoma it was 15.6%.

Turning to `Nc1cc2ccccc2c(=O)n1NC(=O)c1ccccc1`, the growth was 104% in the assay with DU-145 prostate; 97.6% with K-562 leukemia; 84.4% in the assay on MALME-3M melanoma; 87% with MDA-MB-231 breast; 104% with RXF 393 renal; 95.9% with SF-268 CNS. Moreover, the growth is 90.6% in the assay on SF-295 CNS, 93.7% with SF-539 CNS, 104% in the assay with UACC-257 melanoma and 100% with M14 melanoma.

`CCN(C(=O)CN1C(=O)/C(=C/c2ccco2)SC1=S)C1CCS(=O)(=O)C1` (stereo not given): the growth in the assay with DU-145 prostate was 101%; in the assay on K-562 leukemia it was 89.9%; in the assay with MALME-3M melanoma, 104%; in the assay with MDA-MB-231 breast, 108%; in the assay with RXF 393 renal, 109%; in the assay with SF-268 CNS it was 95.4%. Moreover, the growth was 105% with SF-295 CNS, 98% with SF-539 CNS, 98.2% with UACC-257 melanoma and 97.3% with M14 melanoma.

Consider `Clc1ccc(Nc2nnc(-c3c[nH]c4ccccc34)o2)cc1`, for which the growth in the assay on DU-145 prostate was 91%; in the assay with K-562 leukemia, 32%; in the assay on MALME-3M melanoma, 78.8%; in the assay on MDA-MB-231 breast it was 65.1%; with RXF 393 renal, 90.2%; with SF-268 CNS, 68.6%. Also, the growth in the assay with SF-295 CNS was 68.6%; in the assay with SF-539 CNS, 66.5%; in the assay on UACC-257 melanoma it was 84.4%; in the assay with M14 melanoma, 80.9%.

Turning to `COc1cc(C2C(C(=O)OCc3ccccc3)=C(C)Nc3nc4ccccc4n32)cc(OC)c1OC` (stereo not given), the growth with DU-145 prostate is 59.3%; in the assay with K-562 leukemia, 20.7%; in the assay with MALME-3M melanoma it was -16.7% (active); with MDA-MB-231 breast, -26.7% (active); in the assay with RXF 393 renal, -39.6% (active); in the assay with SF-268 CNS, 15.1%. The growth in the assay with SF-295 CNS was 3.38% (active); in the assay with SF-539 CNS, -44.5% (active); in the assay with UACC-257 melanoma, 30.2%; with M14 melanoma it was 27.1%.
